Assay results taken from PubChem BioAssay (Tox21).
Active and inactive are the calls of the source. Unless noted, calls come from the whole dose curve; as a rule, active = well fitted curve in the direction sought with a large enough effect in the repeat runs; inconclusive = weak or mixed curves; inactive = no such curve, though single readings can be large; an effect the other way counts as inactive or inconclusive. Non-standard residues stand in square brackets, D forms with d. Residues, ends and D or L forms follow the SMILES beside them. Orn = NCCC[C@H](N)C(=O)O

What was measured:
[1] = qHTS assay to test for compound auto fluorescence at 535 nm (green) in HEK293 cells (AID 720680)
[2] = qHTS assay to test for compound auto fluorescence at 460 nm (blue) in HEK293 cell free culture (AID 720681)
Outline: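 Compounds were added to cell-free DMEM with 10% FBS and fluorescence read directly. The blue channel used 405 nm excitation and 460 nm emission, with triamterene as the reference fluorophore.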

[3] = qHTS assay to test for compound auto fluorescence at 535 nm (green) in HEK293 cell free culture (AID 720682)
Outline: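 DMEM + 10% FBS, cell-free; cpd or DMSO pinned in; Ex485/Em535 read; output as fluorescein-equivalent signal.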

[4] = qHTS assay to test for compound auto fluorescence at 590 nm (red) in HEK293 cell free culture (AID 720683)
Outline: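 Cell-free wells of DMEM with 10% FBS received compound, and intrinsic fluorescence was read at excitation/emission 540/590 nm. Values expressed as equivalence to Rose Bengal sodium.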

[5] = qHTS assay to test for compound auto fluorescence at 460 nm (blue) in HepG2 cell free culture (AID 720685)
Outline: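 Cell-free plates of MEM plus 10% FBS received 23 nL compound or DMSO vehicle; blue-channel (405/460 nm) intensity scored against triamterene as reference fluorophore.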

[6] = qHTS assay for identifying genotoxic compounds that show differential cytotoxicity against isogenic chicken DT40 cell lines with known DNA damage response pathways - wild type cell line (AID 743012); note: nearly all actives have a fitted effect of over 60% in size; note: potency is the fitted concentration of half-maximal effect
Outline: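 CellTiter-Glo luminescence readout of viability in wild type DT40 cells after 40 h compound exposure at 37 C/5% CO2; 300 cells/well; reagent incubated 30 min at room temperature before reading.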

[7] = qHTS assay for identifying genotoxic compounds that show differential cytotoxicity against isogenic chicken DT40 cell lines with known DNA damage response pathways - Rev3 mutant cell line (AID 743014); note: nearly all actives have a fitted effect of over 55% in size; note: potency is the fitted concentration of half-maximal effect
[8] = qHTS assay for identifying genotoxic compounds that show differential cytotoxicity against isogenic chicken DT40 cell lines with known DNA damage response pathways - Rad54/Ku70 mutant cell line (AID 743015); note: nearly all actives have a fitted effect of over 60% in size; note: potency is the fitted concentration of half-maximal effect
[9] = qHTS assay to test for compound auto fluorescence at 590 nm (red) in HepG2 cell free culture (AID 720684)
Outline: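 Rose Bengal sodium served as the reference for red signal. Test compounds were dispensed into serum-containing MEM (10% FBS) without cells, and plates were read at 540/590 nm.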

[10] = qHTS assay to test for compound auto fluorescence at 535 nm (green) in HepG2 cell free culture (AID 720686)
[11] = biological target: Glucocorticoid receptor (Homo sapiens) (UniProt P04150); experiment: qHTS assay to identify small molecule agonists of the glucocorticoid receptor (GR) signaling pathway (AID 720691; active = well fitted activation curve with a large enough effect in the signal ratio in the repeat runs, not every such curve was filed as active; inconclusive = weak or mixed curves, or effect the other way; inactive = no such curve, though single readings can be large or run the other way; the % refers to the signal ratio; note: potency is the fitted concentration of half-maximal effect); details: GR-bla HeLa, beta-lactamase reporter ratio, 18 h; activation: at 62.4 µM (top of the series)
Glucocorticoid receptor (Homo sapiens), sequence (P04150 whole entry, looked up): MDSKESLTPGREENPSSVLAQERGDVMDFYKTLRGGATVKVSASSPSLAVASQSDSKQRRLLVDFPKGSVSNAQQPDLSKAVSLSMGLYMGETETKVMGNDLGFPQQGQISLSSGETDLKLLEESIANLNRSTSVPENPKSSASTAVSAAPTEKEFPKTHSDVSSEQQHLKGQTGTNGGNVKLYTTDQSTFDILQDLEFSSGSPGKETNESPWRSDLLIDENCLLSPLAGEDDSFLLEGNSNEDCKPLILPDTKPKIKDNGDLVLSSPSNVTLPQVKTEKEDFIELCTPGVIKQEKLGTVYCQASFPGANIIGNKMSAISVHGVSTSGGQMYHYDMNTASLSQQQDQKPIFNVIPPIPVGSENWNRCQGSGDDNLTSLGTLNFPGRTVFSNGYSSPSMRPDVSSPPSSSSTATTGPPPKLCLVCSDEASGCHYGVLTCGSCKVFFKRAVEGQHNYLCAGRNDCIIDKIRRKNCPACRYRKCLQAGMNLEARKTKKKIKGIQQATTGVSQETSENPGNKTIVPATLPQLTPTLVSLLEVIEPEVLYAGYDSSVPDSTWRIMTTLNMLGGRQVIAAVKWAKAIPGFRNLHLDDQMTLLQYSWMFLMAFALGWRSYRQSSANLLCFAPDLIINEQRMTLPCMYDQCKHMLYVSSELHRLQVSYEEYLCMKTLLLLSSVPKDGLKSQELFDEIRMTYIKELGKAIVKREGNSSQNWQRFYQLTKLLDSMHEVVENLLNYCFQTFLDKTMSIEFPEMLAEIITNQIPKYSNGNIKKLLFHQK
Outline: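 HeLa GR-bla reporter line; cells pre-incubated 4 h, compound in DMSO 18 h at 37 C; LiveBLAzer B/G FRET substrate 2 h RT; fluorescence intensity read-out.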

[12] = qHTS assay to identify small molecule antagonists of the androgen receptor (AR) signaling pathway using the MDA cell line - cell viability counter screen (AID 743041; note: nearly all actives have a fitted effect of over 45% in size; note: potency is the fitted concentration of half-maximal effect)
Outline: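 Cytotoxicity counter screen: MDA-kb2 AR-luc cells, compound + R1881, 16 h, 37C, 0% CO2; CellTiter-Fluor added at 15.5 h, fluorescence read after 30 min.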

[13] = qHTS assay to test for compound auto fluorescence at 460 nm (blue) in HepG2 cells (AID 720687)
Outline: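 HepG2 cells in MEM with 10% FBS, attached overnight at 37 C, were exposed to compound or DMSO for 1 hr at 37 C, 5% CO2. Blue fluorescence was read at 405/460 nm, with triamterene as reference fluorophore.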

[14] = qHTS assay to identify small molecule antagonists of the glucocorticoid receptor (GR) signaling pathway - cell viability counter screen (AID 720693); note: nearly all actives have a fitted effect of over 55% in size; note: potency is the fitted concentration of half-maximal effect
[15] = qHTS assay to identify small molecule antagonists of the androgen receptor (AR) signaling pathway - cell viability counter screen (AID 743033; note: nearly all actives have a fitted effect of over 45% in size; note: potency is the fitted concentration of half-maximal effect)
[16] = biological target: Glucocorticoid receptor (Homo sapiens) (UniProt P04150); experiment: qHTS assay to identify small molecule antagonists of the glucocorticoid receptor (GR) signaling pathway (AID 720692; active = well fitted inhibition curve with a large enough effect in the signal ratio in the repeat runs, not every such curve was filed as active; inconclusive = weak or mixed curves, or effect the other way; inactive = no such curve, though single readings can be large or run the other way; the % refers to the signal ratio; note: potency is the fitted concentration of half-maximal effect)
Outline: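 Read-out: beta-lactamase FRET substrate fluorescence, 2 h at room temperature, in HeLa cells stably carrying a GRE-driven bla reporter. Compounds were co-incubated with 5 nM dexamethasone agonist (final) for 18 h at 37 C.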

[17] = biological target: Androgen receptor (Homo sapiens) (UniProt P10275); experiment: qHTS assay to identify small molecule agonists of the androgen receptor (AR) signaling pathway (AID 743036; active = well fitted activation curve with a large enough effect in the signal ratio in the repeat runs, with a control signal flat, not every such curve was filed as active; inconclusive = weak or mixed curves, or effect the other way; inactive = no such curve, though single readings can be large or run the other way; the % refers to the signal ratio)
Androgen receptor (Homo sapiens), sequence (P10275 whole entry, looked up): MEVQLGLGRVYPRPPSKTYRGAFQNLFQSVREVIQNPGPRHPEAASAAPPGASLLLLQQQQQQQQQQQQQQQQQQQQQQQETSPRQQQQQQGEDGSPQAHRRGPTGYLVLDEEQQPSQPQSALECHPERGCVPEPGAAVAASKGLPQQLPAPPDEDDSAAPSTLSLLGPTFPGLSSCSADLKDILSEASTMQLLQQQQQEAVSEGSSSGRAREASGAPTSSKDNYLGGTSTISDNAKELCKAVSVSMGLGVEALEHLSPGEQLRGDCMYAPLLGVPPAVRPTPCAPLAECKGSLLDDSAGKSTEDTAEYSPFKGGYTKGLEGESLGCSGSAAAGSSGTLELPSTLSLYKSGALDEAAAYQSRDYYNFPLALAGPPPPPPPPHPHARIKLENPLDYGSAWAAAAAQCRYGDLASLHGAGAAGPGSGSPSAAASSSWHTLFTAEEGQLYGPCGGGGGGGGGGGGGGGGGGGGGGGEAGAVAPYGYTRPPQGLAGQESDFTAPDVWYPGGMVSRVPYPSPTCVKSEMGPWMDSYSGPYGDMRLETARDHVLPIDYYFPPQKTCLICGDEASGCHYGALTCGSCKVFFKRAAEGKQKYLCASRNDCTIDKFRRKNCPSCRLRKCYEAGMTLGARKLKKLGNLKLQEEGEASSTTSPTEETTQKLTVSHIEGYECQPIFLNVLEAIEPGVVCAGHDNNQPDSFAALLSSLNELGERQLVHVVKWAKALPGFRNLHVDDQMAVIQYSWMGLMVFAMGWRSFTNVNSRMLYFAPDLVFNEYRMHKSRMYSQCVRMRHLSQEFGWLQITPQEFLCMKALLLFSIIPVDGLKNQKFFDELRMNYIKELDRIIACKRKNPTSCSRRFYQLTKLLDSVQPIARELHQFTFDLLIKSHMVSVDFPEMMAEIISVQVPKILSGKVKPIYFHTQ
Outline: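 Screening used 2,000 AR-bla HEK293 cells per well, treated 16 h at 37C with test compounds in DMSO alongside positive and DMSO-only controls; beta-lactamase activity was then read by LiveBLAzer B/G FRET fluorescence after 2 h at room temperature.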

[18] = biological target: Androgen receptor (Homo sapiens) (UniProt P10275); experiment: qHTS assay to identify small molecule agonists of the androgen receptor (AR) signaling pathway using the MDA cell line (AID 743040; note: nearly all actives have a fitted effect of over 20% in size; note: potency is the fitted concentration of half-maximal effect)
Outline: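 Luciferase read-out, ONE-Glo, 30 min RT. Cells: MDA-kb2 AR-luc, MMTV promoter with AR and GR response elements. Compound exposure 16 h, 37C, 0% CO2, after 5 h pre-incubation. qHTS agonist mode.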

[19] = biological target: Androgen receptor (Homo sapiens) (UniProt P10275); experiment: qHTS assay to identify small molecule antagonists of the androgen receptor (AR) signaling pathway using the MDA cell line (AID 743042; note: nearly all actives have a fitted effect of over 55% in size; note: potency is the fitted concentration of half-maximal effect)
Outline: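 MDA-kb2 breast carcinoma cells carrying MMTV-luciferase (AR/GR responsive) were co-treated with compounds and the agonist R1881 for 16 h at 37C. Inhibition read as ONE-Glo luminescence; CellTiter-Fluor fluorescence measured in parallel for cytotoxicity.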

Measured: Potency

CN1CCN(CCCN2c3ccccc3Sc3ccc(C(F)(F)F)cc32)CC1
active: [6] 5.31 µM | [7] 2.11 µM | [8] 5.31 µM
inactive: [1] | [2] | [3] | [4] | [5]

CC(O)(c1ccc(Cl)cc1)c1ccc(Cl)cc1
inactive: [1] | [2] | [3] | [4] | [9] | [10] | [11] | [12]

CC(C)[N+]1(C)[C@@H]2CC[C@H]1CC(OC(=O)C(CO)c1ccccc1)C2 (stereo partly drawn)
inactive: [1] | [2] | [3] | [4] | [5] | [10] | [13] | [11] | [14] | [15] | [12]

NC[C@@H]1CC[C@@H](N)[C@@H](O[C@H]2[C@H](O)[C@@H](O[C@H]3O[C@H](CO)[C@@H](O)[C@H](N)[C@H]3O)[C@H](N)C[C@@H]2N)O1
inactive: [1] | [2] | [3] | [4] | [5] | [10] | [13] | [11] | [16] | [14] | [6] | [7] | [8] | [17] | [12] | [19]
active: [18] 29.8 µM

NC(=O)C1c2ccccc2CCc2ccccc21
inactive: [1] | [2] | [3] | [4] | [9] | [10] | [11] | [16] | [14] | [8] | [17] | [12] | [19]

CC(C)C[C@@H]1NC(=O)[C@H](CCCN)NC(=O)[C@H](C(C)C)NC(=O)[C@@H]2CCCN2C(=O)[C@@H](Cc2ccccc2)NC(=O)[C@H](CC(C)C)NC(=O)[C@H](CCCN)NC(=O)[C@H](C(C)C)NC(=O)[C@@H]2CCCN2C(=O)[C@@H](Cc2ccccc2)NC1=O (cyclo(V[Orn]L[dF]PV[Orn]L[dF]P))
active: [11] 23.9 µM [inconclusive] | [14] 19 µM | [7] 0.075 µM | [8] 0.0944 µM | [15] 2.68 µM | [12] 1.97 µM
inactive: [1] | [2] | [3] | [4] | [10] | [13]

CO/N=C(\C(=O)N[C@@H]1C(=O)N2C(C(=O)O)=C(CSc3cnns3)CS[C@H]12)c1csc(N)n1
inactive: [1] | [2] | [3] | [4] | [5] | [13] | [11] | [16] | [14] | [8] | [15] | [17] | [18] | [12] | [19]

C[C@]12O[C@H](C[C@]1(O)CO)n1c3ccccc3c3c4c(c5c6ccccc6n2c5c31)CNC4=O
active: [14] 3.01 µM | [6] 0.237 µM | [7] 0.376 µM | [8] 0.376 µM | [12] 11.9 µM | [19] 2.98 µM
inactive: [1] | [2] | [3] | [4] | [5] | [10] | [13] | [18]

CC1CCCC(C)N1NC(=O)c1ccc(Cl)c(S(N)(=O)=O)c1 (stereo not drawn)
inactive: [1] | [2] | [3] | [4] | [5] | [10] | [13] | [11] | [16] | [14] | [6] | [7] | [8] | [15] | [12]

c1ccc(-c2ccc(C(c3ccccc3)n3ccnc3)cc2)cc1 (stereo not drawn)
inactive: [1] | [2] | [3] | [4] | [9] | [13] | [14] | [15] | [12]
active: [16] 23.9 µM | [6] 10.6 µM | [8] 11.9 µM

CCCn1c(=O)[nH]c(=O)c2[nH]cnc21
inactive: [1] | [2] | [3] | [4] | [5] | [10] | [13] | [14] | [6] | [7] | [8] | [15] | [12]

O=C(CCN1CCC(c2ccccc2)C1)c1ccc2c(c1)OCCO2 (stereo not drawn)
inactive: [1] | [2] | [3] | [9] | [5] | [10] | [13] | [11] | [14] | [15]
active: [7] 4.73 µM | [8] 4.22 µM | [12] 29.8 µM

CCN(CC)C(=O)[C@]1(c2ccccc2)C[C@@H]1CN
inactive: [2] | [3] | [4] | [9] | [5] | [10] | [13] | [11] | [16] | [14] | [6] | [8] | [12]

COc1cc2c(cc1OC)[C@@H](Cc1cc(OC)c(OC)c(OC)c1)[N+](C)(CCCOC(=O)CC/C=C/CCC(=O)OCCC[N+]1(C)CCc3cc(OC)c(OC)cc3[C@H]1Cc1cc(OC)c(OC)c(OC)c1)CC2 (stereo partly drawn)
inactive: [1] | [2] | [3] | [9] | [5] | [10] | [13] | [14] | [7] | [8] | [12]

CCCCC[C@H](O)/C=C/[C@@H]1[C@@H](C/C=C\CCCC(=O)O)[C@@H](O)C[C@H]1O
inactive: [1] | [2] | [3] | [9] | [10] | [13] | [11] | [14] | [6] | [7] | [8] | [15] | [12]
